The supplement of paper PMC11001985
Unmarked numbers belong to inactive results.

Each target was assayed with C#CCNC(=O)CCSSCCC(=O)NCCc1ccc(C=O)c(C=O)c1 (assay: lysine labeling ratio R10:1 (500 µM / 50 µM probe), SILAC-ABPP in living cells; higher = lower intrinsic lysine reactivity toward the probe, active = 2 or less). Details: HeLa; probe concentrations 500 vs 50 µM.
Procedure, shortened: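 Living SILAC light and heavy HeLa cells in PBS at room temperature were treated with an alkyne-tagged, disulfide-linked lysine probe at 50 µM or 500 µM, with forward and reverse label swaps. The mixed lysates were clicked to biotin-azide, digested with trypsin, captured on neutravidin, released with DTT, alkylated and run by LC-MS/MS on a TIMS-TOF Pro. R for each lysine is the filtered median high-probe/low-probe MS1 peptide ratio, taken again as the median over forward and reverse replicates. Any value above 20 is set to 20.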

Chain of UniProt P02786 (P02786 whole entry, looked up): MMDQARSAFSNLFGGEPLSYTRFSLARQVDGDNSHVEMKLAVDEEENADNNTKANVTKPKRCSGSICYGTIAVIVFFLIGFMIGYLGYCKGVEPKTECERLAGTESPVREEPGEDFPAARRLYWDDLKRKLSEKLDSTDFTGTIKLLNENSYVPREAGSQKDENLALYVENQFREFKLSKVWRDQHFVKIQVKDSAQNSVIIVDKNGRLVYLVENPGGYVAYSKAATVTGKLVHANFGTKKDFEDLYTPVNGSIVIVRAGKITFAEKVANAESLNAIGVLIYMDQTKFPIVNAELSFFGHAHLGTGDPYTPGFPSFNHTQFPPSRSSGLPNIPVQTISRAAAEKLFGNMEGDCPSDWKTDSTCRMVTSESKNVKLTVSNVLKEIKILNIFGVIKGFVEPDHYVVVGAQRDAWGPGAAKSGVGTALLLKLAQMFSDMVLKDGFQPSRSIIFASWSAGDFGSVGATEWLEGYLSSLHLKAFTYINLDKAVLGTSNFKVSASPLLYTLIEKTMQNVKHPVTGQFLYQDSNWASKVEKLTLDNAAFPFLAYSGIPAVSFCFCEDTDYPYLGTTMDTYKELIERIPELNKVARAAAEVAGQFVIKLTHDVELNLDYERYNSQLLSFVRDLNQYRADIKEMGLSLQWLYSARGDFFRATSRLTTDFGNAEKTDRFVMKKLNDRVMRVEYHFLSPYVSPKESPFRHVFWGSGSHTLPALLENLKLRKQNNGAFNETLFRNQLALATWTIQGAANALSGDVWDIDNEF
Chain of UniProt Q9Y490 (Q9Y490 whole entry): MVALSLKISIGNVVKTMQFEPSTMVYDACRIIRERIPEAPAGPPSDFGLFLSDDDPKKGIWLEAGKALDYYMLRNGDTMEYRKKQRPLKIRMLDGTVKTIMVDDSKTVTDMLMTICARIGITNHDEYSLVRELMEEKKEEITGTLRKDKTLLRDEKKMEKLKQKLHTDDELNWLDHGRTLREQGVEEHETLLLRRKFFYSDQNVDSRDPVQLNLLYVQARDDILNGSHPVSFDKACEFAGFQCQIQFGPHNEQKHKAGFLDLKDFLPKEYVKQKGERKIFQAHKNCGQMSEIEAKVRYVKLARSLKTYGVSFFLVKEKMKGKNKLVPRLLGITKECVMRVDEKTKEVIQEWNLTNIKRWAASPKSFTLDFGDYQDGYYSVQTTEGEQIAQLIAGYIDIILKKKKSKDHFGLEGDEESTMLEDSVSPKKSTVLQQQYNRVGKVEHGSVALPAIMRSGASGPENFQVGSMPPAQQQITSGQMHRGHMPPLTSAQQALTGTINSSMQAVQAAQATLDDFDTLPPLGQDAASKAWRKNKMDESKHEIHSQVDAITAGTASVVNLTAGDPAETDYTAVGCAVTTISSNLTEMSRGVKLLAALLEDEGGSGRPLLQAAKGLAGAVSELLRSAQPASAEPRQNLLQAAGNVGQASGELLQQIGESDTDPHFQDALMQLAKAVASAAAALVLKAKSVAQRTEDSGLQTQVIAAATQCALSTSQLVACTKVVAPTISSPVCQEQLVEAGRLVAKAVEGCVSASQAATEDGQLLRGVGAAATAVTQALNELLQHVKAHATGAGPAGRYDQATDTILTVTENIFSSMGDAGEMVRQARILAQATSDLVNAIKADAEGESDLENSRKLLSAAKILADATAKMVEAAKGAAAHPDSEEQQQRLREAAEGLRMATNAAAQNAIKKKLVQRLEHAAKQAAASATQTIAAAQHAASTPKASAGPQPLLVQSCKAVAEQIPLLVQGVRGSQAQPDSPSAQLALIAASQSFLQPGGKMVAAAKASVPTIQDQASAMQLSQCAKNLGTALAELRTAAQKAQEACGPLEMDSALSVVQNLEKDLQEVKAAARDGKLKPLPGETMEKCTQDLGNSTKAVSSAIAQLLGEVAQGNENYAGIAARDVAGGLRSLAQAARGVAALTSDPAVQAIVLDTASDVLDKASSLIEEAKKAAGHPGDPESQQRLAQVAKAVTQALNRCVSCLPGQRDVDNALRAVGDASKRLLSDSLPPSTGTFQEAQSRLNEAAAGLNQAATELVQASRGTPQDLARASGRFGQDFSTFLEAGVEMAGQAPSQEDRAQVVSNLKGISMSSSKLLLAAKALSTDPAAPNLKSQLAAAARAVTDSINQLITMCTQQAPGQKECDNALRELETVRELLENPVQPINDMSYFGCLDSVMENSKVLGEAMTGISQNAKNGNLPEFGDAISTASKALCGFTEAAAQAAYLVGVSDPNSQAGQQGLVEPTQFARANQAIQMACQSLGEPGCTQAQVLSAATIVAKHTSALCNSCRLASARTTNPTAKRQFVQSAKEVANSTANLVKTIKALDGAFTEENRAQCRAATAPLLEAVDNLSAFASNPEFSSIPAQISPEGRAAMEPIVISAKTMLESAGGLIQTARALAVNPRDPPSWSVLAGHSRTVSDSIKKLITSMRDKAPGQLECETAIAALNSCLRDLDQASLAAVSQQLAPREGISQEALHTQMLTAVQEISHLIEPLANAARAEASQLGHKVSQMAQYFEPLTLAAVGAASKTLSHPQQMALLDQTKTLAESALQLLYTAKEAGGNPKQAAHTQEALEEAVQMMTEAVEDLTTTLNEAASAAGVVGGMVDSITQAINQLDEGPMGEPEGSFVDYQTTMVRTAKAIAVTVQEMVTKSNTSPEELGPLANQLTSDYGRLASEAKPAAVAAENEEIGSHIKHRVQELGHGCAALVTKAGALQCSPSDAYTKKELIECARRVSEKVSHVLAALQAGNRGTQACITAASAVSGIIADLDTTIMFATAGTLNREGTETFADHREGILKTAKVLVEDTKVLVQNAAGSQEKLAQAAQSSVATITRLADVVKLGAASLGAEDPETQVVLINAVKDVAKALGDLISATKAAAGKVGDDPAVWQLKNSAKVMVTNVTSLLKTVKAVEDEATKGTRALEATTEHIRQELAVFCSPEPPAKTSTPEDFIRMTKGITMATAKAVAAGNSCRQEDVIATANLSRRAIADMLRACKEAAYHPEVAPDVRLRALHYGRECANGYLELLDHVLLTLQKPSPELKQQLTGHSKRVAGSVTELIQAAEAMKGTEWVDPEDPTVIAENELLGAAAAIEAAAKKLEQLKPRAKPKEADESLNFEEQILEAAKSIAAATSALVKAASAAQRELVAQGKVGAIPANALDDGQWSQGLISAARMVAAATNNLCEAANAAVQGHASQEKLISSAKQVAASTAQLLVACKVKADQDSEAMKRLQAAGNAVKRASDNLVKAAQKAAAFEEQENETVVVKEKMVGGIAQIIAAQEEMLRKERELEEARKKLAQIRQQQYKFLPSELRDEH
Chain of UniProt Q9UQ80 (Q9UQ80 whole entry): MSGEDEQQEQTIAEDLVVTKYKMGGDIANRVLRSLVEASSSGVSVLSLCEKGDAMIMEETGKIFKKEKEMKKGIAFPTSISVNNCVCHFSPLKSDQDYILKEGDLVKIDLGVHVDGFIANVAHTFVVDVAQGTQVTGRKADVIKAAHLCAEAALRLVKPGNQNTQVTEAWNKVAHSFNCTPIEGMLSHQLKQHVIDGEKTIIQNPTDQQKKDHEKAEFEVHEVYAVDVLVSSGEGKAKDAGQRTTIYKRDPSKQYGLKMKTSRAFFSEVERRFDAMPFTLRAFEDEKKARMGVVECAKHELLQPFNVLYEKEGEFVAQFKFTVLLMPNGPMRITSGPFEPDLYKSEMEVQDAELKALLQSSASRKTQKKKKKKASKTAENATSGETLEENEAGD
Chain of UniProt P60903 (P60903 whole entry): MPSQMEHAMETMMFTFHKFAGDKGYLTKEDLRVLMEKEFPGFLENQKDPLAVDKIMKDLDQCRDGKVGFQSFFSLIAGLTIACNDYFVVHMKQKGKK
Chain of UniProt P26038 (P26038 whole entry): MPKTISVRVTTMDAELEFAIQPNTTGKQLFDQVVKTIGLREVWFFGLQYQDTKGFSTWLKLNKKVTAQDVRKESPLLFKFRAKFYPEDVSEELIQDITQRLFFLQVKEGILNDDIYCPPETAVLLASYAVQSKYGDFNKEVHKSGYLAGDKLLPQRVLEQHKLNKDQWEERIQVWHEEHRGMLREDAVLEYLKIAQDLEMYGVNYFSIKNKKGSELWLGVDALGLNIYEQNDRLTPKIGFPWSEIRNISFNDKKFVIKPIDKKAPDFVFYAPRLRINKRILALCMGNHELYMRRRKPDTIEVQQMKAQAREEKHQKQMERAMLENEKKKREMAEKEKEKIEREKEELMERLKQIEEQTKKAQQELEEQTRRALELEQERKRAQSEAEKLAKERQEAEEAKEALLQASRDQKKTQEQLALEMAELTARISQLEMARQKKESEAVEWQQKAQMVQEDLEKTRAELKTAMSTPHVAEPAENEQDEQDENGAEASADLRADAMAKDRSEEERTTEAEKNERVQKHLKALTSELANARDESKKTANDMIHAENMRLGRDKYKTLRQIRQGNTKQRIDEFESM
Chain of UniProt P09382 (P09382 whole entry): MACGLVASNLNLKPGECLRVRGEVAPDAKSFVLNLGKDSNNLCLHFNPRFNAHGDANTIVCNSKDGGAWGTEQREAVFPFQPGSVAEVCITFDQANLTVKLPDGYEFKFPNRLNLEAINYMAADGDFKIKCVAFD
Chain of UniProt Q9H4F8 (Q9H4F8 whole entry): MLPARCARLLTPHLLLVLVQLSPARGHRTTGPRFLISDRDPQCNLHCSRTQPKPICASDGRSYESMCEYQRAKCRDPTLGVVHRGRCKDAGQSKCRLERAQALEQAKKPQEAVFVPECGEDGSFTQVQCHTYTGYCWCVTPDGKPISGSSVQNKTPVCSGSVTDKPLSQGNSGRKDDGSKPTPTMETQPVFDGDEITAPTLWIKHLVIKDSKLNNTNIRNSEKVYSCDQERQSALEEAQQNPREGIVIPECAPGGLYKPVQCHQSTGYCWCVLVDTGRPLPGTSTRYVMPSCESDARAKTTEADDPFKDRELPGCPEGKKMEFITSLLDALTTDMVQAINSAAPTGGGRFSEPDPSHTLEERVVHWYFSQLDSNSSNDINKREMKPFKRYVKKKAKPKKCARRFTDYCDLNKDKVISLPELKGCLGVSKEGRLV

Target	lysine labeling ratio R10:1
CYR61 (lysine site: K203) (UniProt O00622)	2.96
SMOC1 (lysine site: K381) (UniProt Q9H4F8)	1.04 (active)
UniProt Q15149 (lysine site: K3968)	2.71
L1CAM (lysine site: K515) (UniProt P32004)	1.77 (active)
DDX5 (lysine site: K284) (UniProt P17844)	0.51 (active)
MCAM (lysine site: K134) (UniProt P43121)	3.83
VAT1 (lysine site: K391) (UniProt Q99536)	2.03
IDH2 (lysine site: K384) (UniProt P48735)	3.48
F13A1 (lysine site: K258) (UniProt P00488)	1.15 (active)
UniProt Q9UHN6 (lysine site: K1220)	2.87
IGF1R (lysine site: K665) (UniProt P08069)	1.28 (active)
DDX3X (lysine site: K264) (UniProt O00571)	1.78 (active)
ATP1B1 (lysine site: K134) (UniProt P05026)	6.75
UniProt Q13620 (lysine site: K903)	3.24
KRT18 (lysine site: K372) (UniProt P05783)	2.29
LGALS1 (lysine site: K130) (UniProt P09382)	2.14
TFRC (lysine site: K145) (UniProt P02786)	2.7
DSC2 (lysine site: K270) (UniProt Q02487)	2.49
MAP4 (lysine site: K946) (UniProt P27816)	1.95 (active)
TLN1 (lysine site: K687) (UniProt Q9Y490)	3.61

Target	lysine labeling ratio R10:1
ARPC2 (lysine site: K275) (UniProt O15144)	2.12
RTN4 (lysine site: K1104) (UniProt Q9NQC3)	1.32 (active)
SLC44A2 (lysine site: K210) (UniProt Q8IWA5)	2.8
ALCAM (lysine site: K60) (UniProt Q13740)	2.97
PA2G4 (lysine site: K238) (UniProt Q9UQ80)	1.53 (active)
MSN (lysine site: K316) (UniProt P26038)	1.47 (active)
SH3BP4 (lysine site: K679) (UniProt Q9P0V3)	3.02
SLC25A5 (lysine site: K63) (UniProt P05141)	3.19
TFRC (lysine site: K344) (UniProt P02786)	9.15
P4HB (lysine site: K328) (UniProt P07237)	1.54 (active)
FH (lysine site: K66) (UniProt P07954)	2.79
UniProt Q99500 (lysine site: K27)	1.9 (active)
DYNC1H1 (lysine site: K371) (UniProt Q14204)	1.14 (active)
GPRC5A (lysine site: K14) (UniProt Q8NFJ5)	6.52
KPNB1 (lysine site: K211) (UniProt Q14974)	2.19
EBP (lysine site: K106) (UniProt Q15125)	4.19
S100A10 (lysine site: K28) (UniProt P60903)	5.79
UniProt P55072 (lysine site: K696)	1.22 (active)
ROBO1 (lysine site: K137) (UniProt Q9Y6N7)	5.8
LMAN1 (lysine site: K346) (UniProt P49257)	9.39
